Screening results deposited in PubChem BioAssay by several laboratories.
APP 5UTR inh = APP translation inhibition. SH-SY5Y APP 5'UTR-luciferase reporter, luminescence. inhibition, % at 2 µM. actives 0.82% (n = 190,000). AID 1285;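 active means inhibition above a set limit, derived from the sample mean plus 3 SD, cut at about 45% in these data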
IEC-6 cytotox = counter-screen for KLF5 inhibitors: cytotoxicity in IEC-6 cells; inhibition, % at 5 µM; AID 1825; IEC-6 cytotoxicity, luminescence viability; actives 0.78% (n = 290,000);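 further: 0% = plate median of test compound wells and 100% = cytotoxic reference compound wells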
Ba/F3 V617F tox = loss of viability in JAK2V617F-driven Ba/F3 cells | Ba/F3 EpoR-JAK2V617F viability, ATP luminescence | inhibition, % at 5.6 µM | actives 1.1% (n = 220,000);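 active means inhibition above the campaign mean plus 3 SD over all tested compounds, cut at about 24% in these data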;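 further: cytokine-independent growth of Ba/F3 cells driven by EpoR plus mutant JAK2; 0% = DMSO-treated cells and 100% = JAK inhibitor I control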
aSyn 5UTR inh = MLPCN primary screen, SNCA 5' untranslated region; actives 0.82% (n = 300,000); inhibition, % (tested at 7.5 µM); alpha-synuclein 5'UTR reporter, inhibitor activity; AID 1813; in the data active means inhibition above about 60%;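 further: H4 neuroglioblastoma cells stably carrying SNCA 5'UTR luciferase fusion; 0% = DMSO wells and 100% = positive control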
KLF5 inh = kruppel-like factor 5 inhibition. DLD-1 KLF5 promoter-luciferase reporter, luminescence. inhibition, % at 5 µM. actives 0.23% (n = 290,000);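 active means inhibition above a per-plate limit of that plate's mean compound inhibition plus 3 SD, cut at about 60% in these data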;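 further: 0% = DMSO wells and 100% = LY294002 at 200 µM; higher means less KLF5 promoter-driven luciferase light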
BaF3 parental = parental Ba/F3 viability inhibition as JAK2V617F counter-screen; CellTiter-Glo ATP luminescence; inhibition, % at 5.6 µM; actives 1.1% (n = 220,000); AID 1486;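 active means inhibition above a per-campaign cutoff, the mean inhibition of all tested compounds plus 3 SD, cut at about 27% in these data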;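 further: 0% = DMSO wells and 100% = JAK Inhibitor I control wells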
IEC-6 cytotox cf = IEC-6 cytotoxicity, confirmation assay. shares compounds with IEC-6 cytotox. actives 63% (n = 1,900). IEC-6 rat intestinal epithelial viability, luminescence. inhibition, % at 5 µM;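 further: 0% = vehicle and 100% = reference cytotoxic drug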
Numbers without * were called inactive. Shown are actives, neighbours in structure and some others; about 2.1% of the full set was active somewhere. Unless noted, no stated cut-off is given here; in the data, active means inhibition above about 22%; inactive means the rest.

What do the screens show for `CCOC(=O)c1[nH]c(C)c(C(=O)c2ccc(C)cc2)c1C`?
APP 5UTR inh: 95*; IEC-6 cytotox: 82*; Ba/F3 V617F tox: 78*; aSyn 5UTR inh: 37; KLF5 inh: 16; BaF3 parental: 77*; IEC-6 cytotox cf: 62*

What do the screens show for `COc1ccc(OC)c(NC(=O)NNC(=O)COc2ccc(F)cc2F)c1`?
IEC-6 cytotox: -2; aSyn 5UTR inh: 16; KLF5 inh: 2

What do the screens show for `CCC(=O)c1ccc(OCC(=O)Nc2nc(-c3cccnc3)cs2)cc1`?
aSyn 5UTR inh: -17

What do the screens show for `CN(C)C(=O)c1ccc(NC(=O)c2sccc2-c2ccccc2)cc1`?
IEC-6 cytotox: 4; aSyn 5UTR inh: 6; KLF5 inh: -5

How did N#CC1=C(N)Oc2cc(N)ccc2C1c1cc(Br)cs1 (stereo unspecified) do in these assays?
IEC-6 cytotox: 24*; aSyn 5UTR inh: -75; KLF5 inh: 1; IEC-6 cytotox cf: 10

How did O=S(=O)(c1ccc2c(c1)nc(COc1ccc(Cl)cc1)n2CC1CCCO1)N1CCOCC1 (stereo unspecified) do in these assays?
APP 5UTR inh: -4; IEC-6 cytotox: 37*; Ba/F3 V617F tox: 33*; aSyn 5UTR inh: 38; KLF5 inh: -15; BaF3 parental: 56*; IEC-6 cytotox cf: -8

How did c1cnc2c(c1)ccc1cccnc12 do in these assays?
APP 5UTR inh: 32; IEC-6 cytotox: 70*; Ba/F3 V617F tox: 7; aSyn 5UTR inh: 85*; KLF5 inh: 47; BaF3 parental: 4; IEC-6 cytotox cf: 80*

What do the screens show for `O=C(CSc1nnc(-c2cccnc2)o1)N1CCCCC1`?
IEC-6 cytotox: 6; aSyn 5UTR inh: -22; KLF5 inh: -26

What do the screens show for `Cc1oc2c(c1C(=O)NCc1cccnc1)C(=O)c1ccccc1C2=O`?
APP 5UTR inh: 95*; IEC-6 cytotox: 102*; Ba/F3 V617F tox: 94*; aSyn 5UTR inh: 107*; KLF5 inh: -17; BaF3 parental: 101*; IEC-6 cytotox cf: 105*

What do the screens show for `Nc1nc(Nc2ccccc2)nc2ccccc12`?
APP 5UTR inh: -155; IEC-6 cytotox: 22*; Ba/F3 V617F tox: 11; aSyn 5UTR inh: -82; KLF5 inh: -71; BaF3 parental: 15; IEC-6 cytotox cf: 15

How did O=C(c1cc(COc2c(F)cccc2F)on1)N(Cc1ccccc1)CC1CC1 do in these assays?
IEC-6 cytotox: -5; aSyn 5UTR inh: -15; KLF5 inh: -18

Results for Cc1ccc(C)c(C2NC(=O)c3ccccc3N2)c1 (stereo unspecified) ?
IEC-6 cytotox: 63*; Ba/F3 V617F tox: 42*; aSyn 5UTR inh: -70; KLF5 inh: 42; BaF3 parental: 39*; IEC-6 cytotox cf: 51*

Results for COc1cccc(N=Nc2ccc3cccnc3c2O)c1 ?
IEC-6 cytotox: 30*; aSyn 5UTR inh: 16; KLF5 inh: 61; IEC-6 cytotox cf: 56*

Results for COc1ccc(C2=Nn3c(nnc3-c3ccccn3)SC2)cc1OC ?
APP 5UTR inh: -8; IEC-6 cytotox: 1; Ba/F3 V617F tox: 5; aSyn 5UTR inh: inconclusive; KLF5 inh: -7; BaF3 parental: 10

Results for O=[N+]([O-])c1ccc(/C=N/Nc2ncccc2[N+](=O)[O-])s1 ?
aSyn 5UTR inh: -9

What do the screens show for `Cc1cc(NC(=O)c2cc(-c3ccncc3)nc3c(C)cccc23)no1`?
APP 5UTR inh: 84*; IEC-6 cytotox: 60*; Ba/F3 V617F tox: 41*; aSyn 5UTR inh: 32; KLF5 inh: 34; BaF3 parental: 50*; IEC-6 cytotox cf: 44*

What do the screens show for `O=C(O)c1ccccc1NC(=O)c1ccccc1Nc1ccccc1`?
IEC-6 cytotox: 35*; aSyn 5UTR inh: 34; KLF5 inh: 21; IEC-6 cytotox cf: 11

What do the screens show for `Cc1ccc(Nc2nc(=O)c3cccnc3s2)cc1`?
APP 5UTR inh: -68; IEC-6 cytotox: 37*; Ba/F3 V617F tox: 0; aSyn 5UTR inh: -228; KLF5 inh: -39; BaF3 parental: 7; IEC-6 cytotox cf: 39*
